Assay results as given in PubChem BioAssay AID504832 (National Center for Advancing Translational Sciences (NCATS), 2011).
Among all 310,000 compounds or so, about 18,000 (5.8%) were called active. Another 22% or so got no clear call; they are omitted. The list comes from a sample in which actives are over-represented; it also holds similar structures and randomly drawn compounds. Unmarked numbers belong to inactive results. Calls come from the whole dose curve; as a rule, active = well fitted inhibition curve with a large enough effect; inconclusive = small, poorly fitted or top-dose-only effect, or another doubt; inactive = no such curve, though single readings can be large or run the other way.

Test: Primary qHTS for delayed death inhibitors of the malarial parasite plastid, 48 hour incubation
Details: P. falciparum luciferase growth in erythrocytes; series mostly up to 28.7 µM; activity change, negative = inhibition: at the top concentration
Procedure, shortened: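 Growth was read as firefly luciferase luminescence after a 48 h, 37 C, 5% CO2 exposure of compounds to reporter-bearing P. falciparum cultures (0.1% parasitemia, 2% hematocrit final) in Albumax-supplemented RPMI 1640.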
% is set by controls: 0 for no effect and ±100 for the full control effect; potency is the fitted concentration of half-maximal effect.

SMILES	activity change, negative = inhibition	Potency
CCn1ccnc1CN(C)C(=O)c1cc(COc2ccc(Cl)cc2OC)on1	8.14%	–
CCCc1nnc(NC(=O)CCC(=O)NC2CC2)s1	-5.08%	–
CCC(c1nnnn1Cc1ccco1)N(Cc1cc2cc(OC)ccc2[nH]c1=O)C1CCCCC1 (stereo not drawn)	–	11.7 µM (active)
CCOC(=O)N1CCN(C(=O)c2cn(C)c3ccc(S(=O)(=O)N4CCCC4)cc3c2=O)CC1	13.4%	–
O=C(Nc1cc(-c2nc3ncccc3o2)ccc1Cl)c1ccco1	10.3%	–
O=C(CCc1ccccc1)Nc1cccc(-c2nnc(-c3ccco3)o2)c1	–	10.4 µM (active)
COc1ccc(NC(=O)c2cc([N+](=O)[O-])ccc2NC(=O)CNC2CCCCC2C)c(OC)c1 (stereo not drawn)	–	6.57 µM (active)
Cc1cccc(NC(=O)CSc2nnc(-c3ccco3)o2)c1	14.3%	–
COC(=O)c1ccc(OCC(O)CN(CCO)CC(O)Cn2ccc3ccccc32)cc1 (stereo not drawn)	-28%	–
N#Cc1ccc(C(c2nnnn2CCc2ccccc2)N2CCCCCC2)cc1 (stereo not drawn)	–	1.65 µM (active)
COc1ccc(NC(=O)CCCC2CCCCC2)c(OC)c1	107%	–
O=C(c1cccs1)N(Cc1cc2ccccc2[nH]c1=O)CC1CCCO1 (stereo not drawn)	-2.84%	–
CCN(CC)Cc1c(C(=O)OC)nnn1-c1nonc1N	-3.97%	–
COc1ccc(CNC(=O)c2ccc(Br)s2)cc1OC	62.7%	–
CCCc1nc(SCC(=O)N2CCCC2)c2c(=O)n(C)c(=O)n(C)c2n1	12.7%	–
CCC(C(=O)OCCN(CC)CC)c1ccccc1 (stereo not drawn)	–	inactive
OCCN1CCN(c2nnc(-c3ccccc3)c3ccccc23)CC1	-6.11%	–
CN(CC(=O)NCc1ccc2c(c1)OCO2)CC(=O)Nc1ccc(F)c(F)c1F	-11.9%	–
CCCn1cc(S(=O)(=O)c2ccc(C)cc2)c(=O)c2cc(OCC)ccc21	-6.8%	–
Cc1ccccc1NC(=O)N1CCCC1C(=O)NCc1ccccc1 (stereo not drawn)	5.92%	–
CC(CC(=O)O)C(=O)c1ccc(Cl)c([N+](=O)[O-])c1 (stereo not drawn)	-8.93%	–
O=C1C(=O)N(CCCN2CCOCC2)C(c2ccc([N+](=O)[O-])cc2)/C1=C(\O)c1ccc2c(c1)OCCO2 (stereo not drawn)	-15.6%	–
N#CC1(NC(=O)COC(=O)CSc2ccc(F)cc2)CCCCC1	1.97%	–
CCOC(=O)c1nnn(-c2nonc2-n2cccc2)c1CN1CCOCC1	–	7.38 µM (active)
Cc1ccc(CNC(=O)Cn2cnc(S(=O)(=O)N3CCCCC3)c2)o1	28.9%	–
Cc1ccn2c(=O)nc(SCC(=O)NCc3ccc(F)cc3)nc2c1	-12%	–

SMILES	activity change, negative = inhibition	Potency
O=C(/C=C/c1ccc(Cl)c([N+](=O)[O-])c1)c1cccnc1	3.69%	–
CC(=O)N(C)c1ccc(NC(=O)Nc2cccc3ccccc23)cc1	66.8%	–
COc1cccc(OCc2nnc3n2N=C(c2ccccc2)C(CC(=O)O)S3)c1 (stereo not drawn)	-4.69%	–
CC(C(=O)N1CCN(c2ccccc2F)CC1)c1ccc([N+](=O)[O-])cc1 (stereo not drawn)	-73.8%	–
CCC(C)c1ccc(NC(=S)N2CCCC2)cc1 (stereo not drawn)	53.4%	–
CC(Sc1ncnc2c1cnn2-c1ccccc1)C(=O)Nc1ccc(N2CCOCC2)cc1 (stereo not drawn)	30.4%	–
CCOC(=O)c1nnn(-c2nonc2OC)c1-c1ccccc1	12.2%	–
C[C@H](C(=O)CC(=O)OC(C)(C)C)[C@H](O)c1ccc(C(F)(F)F)cc1	48.5%	–
CSc1ccc(NC(=O)/C=C/C(=O)O)cc1	18.7%	–
Cc1sc2ncnc(N3CCC(C(=O)Nc4ccc(F)cc4Cl)CC3)c2c1C	–	11.7 µM (active)
CCOC(=O)CN1C(=O)N[C@@H](c2ccc(Br)cc2)C(C(C)=O)=C1C	-29.1%	–
COc1ccc2c(C(=O)c3ccc(C)cc3)n(CCC(N)=O)[n+]([O-])c2c1	-1.7%	–
N=c1oc2ccccc2cc1C(=O)N/N=C/c1ccccc1	23.4%	–
COc1ccc2[nH]c(=O)c(CN(CC3CCCO3)C(=O)Nc3ccccc3)cc2c1 (stereo not drawn)	37%	–
N#Cc1ccc(C(c2ccc(C#N)cc2)n2cncn2)cc1	-10.5% [at 12.8 µM]	–
Clc1ccc(C2=CSC3=Nc4cccc5cccc(c45)N23)cc1	–	1.85 µM (active)
CCC(=O)N(CCc1ccccc1)Cc1cc2cc(C)ccc2[nH]c1=O	83.4%	–
Cc1ccc2nc(C)c3c(c2c1)N(c1ccccc1)CC3	–	5.86 µM (active)
Cc1cccc(C(=O)Nc2ccc(C(=O)N/N=C/c3cccc(C)n3)cc2)c1	-16.6%	–
Cc1ccc(-c2noc(CNC(=O)c3ccoc3C)n2)cc1	33.4%	–
C/C(=C\c1ccco1)C1Nc2cccc3cccc(c23)N1	3.63%	–
COc1cccc(NC(=O)N2C3CCCC2CC(NC(C)=O)C3)c1 (stereo not drawn)	5.95%	–
CCN(CC(=O)Nc1ccccc1C(F)(F)F)C(=O)C1CCN(C(=O)Nc2ccccc2)CC1	–	11.7 µM (active)
Cc1ccc2nc3n(c(=O)c2c1)CCC3	8.44%	–
COc1ccc(/C=C(\C#N)C(=O)OCC(=O)N(C)C2CCS(=O)(=O)C2)cc1 (stereo not drawn)	2.01%	–
COc1ccc2c(c1OC)C(=O)N(c1ccc(O)cc1)C2	1.26%	–

SMILES	activity change, negative = inhibition	Potency
O=C(NNC(=O)C1CCCC1)c1ccc(F)cc1	-3.7%	–
CCOC(=O)C1=C(N)N(c2ccc(C)cc2)C2=C(C(=O)CCC2)C1c1cccs1 (stereo not drawn)	–	9.28 µM (active)
Cc1sc2ncnc(N3CCC(C(=O)Nc4nc5ccc(Cl)cc5s4)CC3)c2c1C	29.9%	–
CC1CN(C(=S)Nc2ccc(S(N)(=O)=O)cc2)CC(C)O1 (stereo not drawn)	-0.819%	–
COc1cccc(C(=O)Nc2ccc(N3CCN(C(=O)c4ccco4)CC3)cc2)c1	-26.8%	–
COc1cc(S(=O)(=O)N2CCN=C2c2ccccc2)ccc1Cl	-8.03%	–
CN(C)[C@@H]1C(=O)C(C(N)=O)=C(O)[C@@]2(O)C(=O)C3=C(O)c4c(O)ccc(Cl)c4[C@@H](O)[C@H]3C[C@@H]12	–	2.08 µM (active)
N#Cc1ccc(Cn2cc(C(=O)c3ccco3)c3ccccc32)cc1	-11.3%	–
COc1ccccc1-c1sc2ccccc2c1-c1ccc(C(C)=O)cc1	7.12%	–
Cc1cccc(NC(=O)C2CCCN(C(=O)NCc3ccccc3)C2)c1C (stereo not drawn)	7.96%	–
COc1ccccc1CN(C)C(=O)C1(c2ccc(Cl)cc2)CC1	-29.6%	–
Cc1cccc(N2CCN(C(=O)c3ccccc3NC(=O)C3CCCCC3C(=O)O)CC2)c1 (stereo not drawn)	-6.43%	–
COc1ccc(-c2nc(SCC(=O)N3CCCC3)n[nH]2)cc1	5.23%	–
CCCOC1CCCN(C(=O)c2cc(COc3cncc(Cl)c3)on2)C1 (stereo not drawn)	0%	–
NC(N)=N/N=C/c1ccc(Cl)c([N+](=O)[O-])c1	–	1.47 µM (active)
CCOc1ccc2[nH]c(=O)c(CN(CCCO)C(C)=O)cc2c1	14.9%	–
CSc1nc2ccc(C)cc2c(=O)n1-c1cccnc1	-8.37%	–
O=C(N/N=C/c1cccnc1)c1ccc(NC(=O)c2ccc(F)cc2)cc1	-9.95%	–
CCn1nc(C)c(NC(=O)/C=C/c2ccc(OC)c(COc3ccc(Br)cc3)c2)c1C	–	8.28 µM (active)
CC(C)Oc1ccc(Oc2ccc(C(F)(F)F)cn2)cc1	10.1%	–
CCCc1cc(=O)[nH]c2nnc(SCC(=O)Nc3nnc(SCC)s3)n12	-12.8%	–
CC(=O)N1CCN(CC(c2ccccc2)c2ccccc2)CC1	-29%	–
Cc1sc2ncnc(N3CCC(C(=O)NNC(=O)c4ccc(F)cc4)CC3)c2c1C	–	11.7 µM (active)
Cc1ccc(S(=O)(=O)NCCCn2ccnc2)cc1C(=O)NC(C)C	16.4%	–
COc1cc(OC)nc(N/N=C(\c2ccccc2)c2ccncc2)n1	–	14.7 µM (active)
O=C(COC(=O)c1ncc(Cl)c(Cl)c1Cl)NCc1ccccc1	-2.97%	–

SMILES	activity change, negative = inhibition	Potency
COc1ccc(N(Cc2cc3cc(OC)ccc3[nH]c2=O)S(C)(=O)=O)cc1	18.3%	–
O=C(Nc1ccncc1)Nc1ccc(F)cc1	–	6.57 µM (active)
CCC(=O)N(Cc1cc2cc(OC)ccc2[nH]c1=O)c1ccccc1C	11.8%	–
COc1ccc(CCNCC(O)Cn2ccc3ccccc32)cc1OC (stereo not drawn)	–	10.4 µM (active)
Cc1ccc(S(=O)(=O)N2CCN=C2SCc2c(F)cccc2Cl)cc1	-16.6%	–
Cc1cc(/C=N/NC(=O)c2cccnc2)c(C)n1CC(C)C	57.6%	–
COc1ccc(-c2cc3ncccc3cn2)cc1	142%	–
Brc1ccccc1C1Nc2cccc3cccc(c23)N1	–	13.1 µM (active)
COc1cccc(S(=O)(=O)NCc2ccc(C(=O)NCc3ccccn3)cc2)c1	-29.8%	–
Cc1ccc2oc(C(=O)N3CCN(C)C[C@@H]3C(C)C)c(C)c2c1	3.18%	–
COc1ccc(S(=O)(=O)NNC(=O)Nc2ccc(C)cc2)c(OC)c1	-0.777%	–
CCc1ccc(NC(=O)N[C@H](C(=O)O)C(C)CC)cc1 (stereo partly drawn)	22.8%	–
CCC(c1nnnn1Cc1ccco1)N(CCc1ccccc1)Cc1cc2ccc(OC)cc2[nH]c1=O (stereo not drawn)	–	5.86 µM (active)
CC1=CCC2C(=O)N(c3cccc(C(=O)NC(C)c4ccccc4)c3)C(=O)C2C1 (stereo not drawn)	6.23%	–
O=C(NC1CCc2ccccc21)C12CN(Cc3ccccc3)CC1C(c1cccc([N+](=O)[O-])c1)=NO2 (stereo not drawn)	–	3.7 µM (active)
CN(CC(=O)O)S(=O)(=O)c1ccc2oc3ccccc3c2c1	1.99%	–
Cc1cccc(NS(=O)(=O)c2ccc(C(=O)NCC(C)(C)N3CCOCC3)cc2)c1C	-8.66%	–
CCN(CC)C(=O)N(CC)Cc1ccccc1	3.09%	–
CC(C)CC(O)C1CCN(C(=O)CCc2nnc(-c3ccc4c(c3)OCO4)o2)CC1 (stereo not drawn)	-7.2%	–
O=C(NCCN1CCN(C(=O)c2cccc([N+](=O)[O-])c2)CC1)C(=O)NCc1ccc(Cl)cc1	2.56%	–
CCN(CC(=O)Nc1ccccc1C(F)(F)F)C(=O)CSCc1c(C)noc1C	23.7%	–
N#Cc1ccc(C(=O)OCC(=O)NC(=O)NC2CCCCC2)cc1	11.7%	–
CC(=O)Oc1cccc(N2C(=O)C3CC=C(Cl)CC3C2=O)c1 (stereo not drawn)	–	11.7 µM (active)
CCOc1ccc2[nH]c(=O)c(CN(Cc3nnnn3CCc3ccccc3)CC3CCCO3)cc2c1 (stereo not drawn)	–	13.1 µM (active)
Cn1cncc1COC(=O)c1ccc(Cl)cc1	0.158%	–
